Several values for one entry are separate records, joined by “and”; a condition that tells them apart may be missing. Equal values may be shown once. Records with an inconclusive call do not appear. Where a call stands in place of a potency, no number is given. Where a structure was tested more than once in an assay, its records may differ in their call. Activity calls are given as the source filed them. Calls follow the shape of the dose curve; as a rule, active = well fitted cell-killing curve with a large enough effect in the repeat runs; inconclusive = weak or mixed curves, or effect the other way; inactive = flat fitted curve, though single readings scatter.
Potency is read from the fitted curve at half-maximal effect.

The test can be described thus: qHTS assay to identify small molecule agonists of the sonic hedgehog signaling (Shh) pathway - cell viability counter screen (AID 1259366). Also: nearly all actives have a fitted effect of over 50% in size. The following applies: NIH/3T3 Gli1-Luc viability, CellTiter-Fluor, 24 h; series mostly up to 92.4 µM; viability change, negative = cytotoxic: at the top concentration. The essentials: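 Viability measured fluorometrically (CellTiter-Fluor, 1hr, 37C) in 3T3 Gli1-Luc reporter cells after 23hr compound exposure within a 24hr incubation at 37C/5% CO2.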
In general terms: qHTS replaces the single test concentration by a dilution series.
Take `Brc1ccc(Br)cc1`: the Potency entry was “inactive”. Same read-out and setting: as for `COc1ccc(CO)cc1`, the entry is “inactive”; as for `NC(=O)CN1CCCC1=O`, “inactive”.

For the molecule `CC(C)(c1ccccc1)c1ccc(O)c(C(C)(C)c2ccccc2)c1`, the Potency was 60.6 µM (active) and 54.5 µM (active). On to `NN=C(N)N`, for which the Potency result was “inactive”. The same measure, in the same setting: as for `CCOP(=O)(OCC)OCC`, the entry is “inactive”; as for `CCNCC`, “inactive”. `CC(O)CN(CC(C)O)CC(C)O` (configuration not stated): the Potency result is “inactive”.

For `CCNc1nc(Cl)nc(NC(C)(C)C#N)n1`, the Potency entry is “inactive”.

Consider `Cn1c(-c2ccccc2)cc(-c2ccccc2)[n+]1C`, for which the Potency entry is “inactive”. As to `O=C1C(Cl)=C(Cl)C(=O)c2ccccc21`, the Potency was 4.34 µM (active). For the molecule `Cc1cc(Cl)ccc1N=CN(C)C`, the Potency entry was “inactive”. The same measure, in the same setting: as for `Cl`, the entry is “inactive”; as for `Clc1cccc(Cl)c1`, “inactive”; as for `CCCCCCCCCC(CC)c1ccc(S(=O)(=O)O)cc1` (configuration not stated), “inactive”. The same measure, in the same setting: for `Nc1ccc([N+](=O)[O-])cc1N` the value was 30.6 µM (active) and 24.3 µM (active); for `CC(C)(O)C#N`, “inactive”.

On to `ClCC(Cl)CCl`, for which the Potency result is “inactive”. On the same count and under the same terms, as for `O=P(OCCCl)(OCCCl)OCCCl`, the entry is “inactive”.

On to `O=S(=O)(O)C(F)(F)C(F)(F)C(F)(F)C(F)(F)C(F)(F)C(F)(F)C(F)(F)C(F)(F)F`, for which the Potency entry is “inactive”.

With `COP(=O)(NC(C)=O)SC` (configuration not stated), the Potency result was “inactive”.

`CS(=O)(=O)NC(=O)c1cc(Oc2ccc(C(F)(F)F)cc2Cl)ccc1[N+](=O)[O-]`: the Potency result was “inactive”.

In the case of `[CH3][Sn]([Cl])([Cl])[Cl]`, the Potency entry is “inactive”.

As for `c1ccc(C2CO2)cc1` (configuration not stated), the Potency result is “inactive”. The same measure, in the same setting: as for `O=C1Nc2ccc(Cl)cc2C(c2ccccc2)=NC1O` (configuration not stated), the entry is “inactive”. With `[Cl-].[Cl-].[Cl-].[Fe+3]`, the “viability change, negative = cytotoxic” value was 12.9% (inactive). As to `CCOP(=O)(O)OCC` (tested in a mixture with another compound), the Potency result is “inactive and 48.2 µM (active)”. The same measure, in the same setting: for `ClC(Cl)(Cl)Br` the value was “inactive”; for `CN(C)c1ccccc1`, “inactive”. With `CCC[CH2][Sn]([Cl])([Cl])[CH2]CCC`, the Potency was 276 nM (active) and 433 nM (active).

As to `OC(c1ccc(Cl)cc1)(c1cncnc1)c1ccccc1Cl` (configuration not stated), the Potency entry is “inactive”. Same read-out and setting: for `N#CCCCCC#N` the value was “inactive”. With `CC1CC(=O)O1` (configuration not stated), the Potency result is “inactive”. Turning to `CCCCSP(=O)(SCCCC)SCCCC`, the Potency result was “inactive”. For the molecule `N#Cc1c(Cl)c(Cl)c(Cl)c(C#N)c1Cl`, the Potency was 2.13 µM (active) and 3.86 µM (active). Still for that read-out and setting: for `Nc1ncn[nH]1` the value was “inactive”; for `N#CC(c1ccccc1)c1ccccc1`, “inactive”.

Source of the values: PubChem BioAssay (Tox21).
